Reference: PubChem BioAssay (EPA / NIEHS)
Several values for one entry are separate records, joined by “and”; a condition that tells them apart may be missing. Identical values can stand only once. Where a structure was tested more than once in an assay, its records may differ in their call. Activity calls are given as the source filed them. How the source made its calls: active means hit-call score of the fitted dose curve at least 0.9, where 1 is the maximum; inactive means score below 0.9.

Read-out: Interleukin-1 alpha (IL1a), IL1A (gene 3552)
Assay: BSK_KF3CT_IL1a: BioMAP Diversity Plus: KF3CT Assay for Interleukin-1 alpha (IL1a) Biomarker Activity (AID 2283070)
Details: primary human keratinocytes with fibroblasts; actives raise or lower the signal
Method: BSK_KF3CT is a cell-based, multiplexed-readout assay that uses keratinocytes and foreskin fibroblasts, a human skin primary cell co-culture, with measurements taken at 24 hours after chemical dosing in a 96-well plate.BSK_KF3CT_IL1a is an assay component measured in the BSK_KF3CT assay. It measures IL-1a antibody related to regulation of gene expression using ELISA technology.Data from the assay component BSK_KF3CT_IL1a was analyzed into 1 assay endpoint. This assay endpoint, BSK_KF3CT_IL1a, was analyzed with bidirectional fitting relative to DMSO as the negative control and baseline of activity. Using a type of binding reporter, gain or loss-of-signal activity can be used to understand changes in the signaling as they relate to the gene IL1A. Furthermore, this assay endpoint can be referred to as a primary readout, because this assay has produced multiple assay endpoints where this one serves a signaling function. To generalize the intended target to other relatable targets, this assay endpoint is annotated to the cytokine intended target family, where the subfamily is interleukins.
The levels of cell surface (or secreted, indicated by the prefix "s") biomarker endpoints were measured by ELISA. Overt cytotoxicity to cells in confluent adherent cultures (all systems other than the BT system) was assessed by measuring total protein levels using sulforhodamine B (SRB) staining in parallel cultures at the time of biomarker measurements, indicated as SRB endpoints. For proliferation assays for adherent cell types, individual cell types are cultured at sub-confluence and relative cell numbers quantified by SRB staining at time points optimized for each system (48 h: 3C and CASM3C systems; 72 h: BT and HDF3CGF systems; 96 h: SAg system). SRB was performed by staining cells with 0.1% SRB after fixation with 10% TCA and reading wells at 560 nm.Viability and proliferation of PBMC (T cells) was quantified by Alamar Blue reduction for the SAg and BT systems. For PBMC viability (referred to as PBMC Cytotoxicity within the assay endpoint names), cells were plated (75,000/well in a 96-well plate) and then chemical samples added for 1 h before addition of activators, SEB and TSST-1 (20 ng/mL final concentration each). Cells were incubated for 90 h. Then, Alamar Blue (20 uL/well) (Invitrogen, Cat DAL1100) was added for 6 h, and the plates were read with a fluorescence microplate reader at 546/580 nm (excitation/emission). For PBMC proliferation, cells were plated and activated as above but incubated for only 16 h prior to addition of Alamar Blue. Plates were read after 6 h.

Compound | outcome | AC50
CC(C)(C)c1cc(CCC(=O)NCCCCCCNC(=O)CCc2cc(C(C)(C)C)c(O)c(C(C)(C)C)c2)cc(C(C)(C)C)c1O | inactive | 
CO[Si](C)(CCC(F)(F)C(F)(F)C(F)(F)C(F)(F)C(F)(F)C(F)(F)F)OC | inactive | 
OC(O)C(F)(F)C(F)(F)F | inactive | 
OCC(F)(F)C(F)(F)C(F)(F)C(F)(F)C(F)(F)C(F)(F)CO | inactive | 
O=S(=O)(O)CCC(F)(F)C(F)(F)C(F)(F)C(F)(F)C(F)(F)C(F)(F)C(F)(F)C(F)(F)F | inactive | 7.84 µM (active)
OCC(O)CC(F)(F)C(F)(F)C(F)(F)C(F)(F)C(F)(F)C(F)(F)C(F)(F)C(F)(F)F (stereo not given) | inactive | 0.166 µM (active)
C=CC(=O)OCC(F)(F)C(F)(F)C(F)(F)COC(=O)C=C |  | 30 µM (active) and 5.95 µM (active)
NC(=O)C(F)(F)C(F)(F)C(F)(F)C(F)F | inactive | 
O=C(O)C(F)(F)C(F)(F)C(F)(F)C(F)(F)C(F)(F)C(F)(F)C(F)F | inactive | 
CCOC(C=C(C)CCC=C(C)C)OCC |  | 26 µM (active)
O=C(O)CCC(F)(F)C(F)(F)C(F)(F)F | inactive | 
O=C(c1ccccc1)c1ccc(O)cc1O | inactive | 
Brc1nc2ccccc2s1 | inactive | 
Cc1cnccn1 | inactive | 
NCC(F)(F)C(F)(F)C(F)(F)C(F)(F)C(F)(F)C(F)(F)F | inactive | 
Cc1cc(O)c(C(C)(C)C)cc1C(C)(C)C |  | 4.04 µM (active)
Cc1ccc(O)c(-n2nc3ccccc3n2)c1 | inactive | 
CCN(CC)c1ccc(C=O)c(O)c1 | inactive | 
O=C(Cl)C(F)(F)C(F)(F)C(F)(F)C(F)(F)C(F)(F)C(F)(F)F | inactive | 

Compound | outcome | AC50
O=C(O)C(F)(F)OC(F)(F)C(F)(F)OC(F)(F)C(F)(F)OC(F)(F)F | inactive | 
C=CC(=O)OCC(F)(F)C(F)(F)C(F)(F)C(F)(F)C(F)(F)C(F)(F)C(F)(F)C(F)F | inactive | 
CCOC(=O)CC(=O)C(F)(F)C(F)(F)F | inactive | 
O=S(=O)(OCC(F)(F)F)C(F)(F)C(F)(F)C(F)(F)C(F)(F)F | inactive | 
Cc1ccc(S(=O)(=O)C(I)I)cc1 |  | 2.47 µM (active)
OCC(F)(F)C(F)(F)C(F)(F)C(F)(F)C(F)(F)C(F)(F)C(F)(F)C(F)(F)CO | inactive | 50.4 µM (active)
CCN=C1C=CC(=C(c2ccc(N(CC)CC)cc2)c2ccc(N(CC)CC)cc2)c2ccccc21 |  | 2.69 µM (active) and 2.13 µM (active)
O=C1c2c(O)ccc(Nc3ccc(CCO)cc3)c2C(=O)c2c([N+](=O)[O-])ccc(O)c21 | inactive | 
NC(=O)C(F)(F)C(F)(F)C(F)(F)C(F)(F)C(F)(F)C(F)(F)C(F)(F)F | inactive | 
O=C(O)C(F)(F)C(F)(F)C(F)(F)OC(F)(C(F)(F)F)C(F)(F)F | inactive | 
O=C=Nc1cccc2c(N=C=O)cccc12 | inactive | 
Nc1cc([N+](=O)[O-])cc(Cl)c1O | inactive | 
NC(=O)C(F)(F)C(F)(F)C(F)(F)C(F)(F)C(N)=O | inactive | 
C=C(C)C(=O)OCC(F)(F)C(F)(F)C(F)(F)C(F)F | inactive | 
FC(F)(F)C(F)(F)C(F)(F)CC1CO1 (stereo not given) | inactive | 
OCCCCC(F)(F)C(F)(F)C(F)(F)C(F)(F)F | inactive | 
O=C(O)C(F)(F)C(F)(F)C(F)(F)C(=O)O | inactive | 
C[Si](Cl)(Cl)CCC(F)(F)C(F)(F)C(F)(F)C(F)(F)C(F)(F)C(F)(F)F | inactive | 
